# The list is not random: actives were taken first. Their share in the collection is about 1.4%.
# IL1B cytotox: HUVEC cytotoxicity counter-screen, IL-1B stimulated; 94,000 tested, 0.41% active; HUVEC cell count loss, Hoechst imaging; cell count reduction, % at 2 µM;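 active = cell count reduction more than 3 SD above the screen-wide mean, cut at about 70% in these data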;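 also: normalized per plate to untreated control cells as the no-loss baseline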
# MRP1 act: MRP-1 activation; H69AR cells + doxorubicin, viability rescue, CellTiter-Glo; viability increase, % at 10 µM; 140,000 tested, 0.61% active;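 active = viability gain under doxorubicin at or above a set limit, the compound median plus 3 SD, cut at about 4.7% in these data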;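 also: MRP-1 overexpressing cells given doxorubicin 25 µM after compound pretreatment; 18-22 h compound pretreatment then 72 h with doxorubicin before readout; 0% = doxorubicin-only wells and 100% = vehicle-treated cells without doxorubicin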
# sdo1 growth: restores growth of sdo1-depleted yeast. AID 817. 140,000 tested, 0.21% active. S. cerevisiae sdo1-depleted JHY4D growth rescue, OD600 30 h; stronger effect = higher value; pdr5 snq2 efflux-pump mutant strain. z-score at 10 µM;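 active = z-score above 3 at both the 24 hr and the 30 hr optical density reads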;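 also: z-score against mean and SD of all compound wells on the same plate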
# MRP reversal: reverses drug resistance mediated by MRP; H69AR cells + 2 uM doxorubicin, CellTiter-Glo, 72 h; differential viability (reversal), % at 10 µM; 85,000 tested, 0.04% active; AID 602;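 active = viability drop by adding the cancer drug above about 55%, with treated viability meeting a 40% cutoff, limit read from the data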;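 also: viability without doxorubicin minus viability with 2 µM doxorubicin for each compound; larger differential means the compound sensitizes cells more to doxorubicin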
# IL1B NFkB pot: enhances IL-1B driven NFkB nuclear translocation; HUVEC IL-1B NFkB p65 nuclear translocation imaging; 94,000 tested, 0.3% active; activation, % at 2 µM;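 active = activation above 40%, about the mean plus 3 SD, also judged a hit on visual image review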;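 also: percent activation is computed from the nuclear over cytoplasmic p65 intensity ratio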
# NFkB transloc inh: blocks IL-1B driven NFkB nuclear translocation in HUVEC cells; HUVEC IL-1B NFkB p65 nuclear translocation imaging; inhibition, % at 2 µM; 94,000 tested, 0.43% active;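 active = inhibition above about 30% together with a positive call from visual inspection of the well image, limit read from the data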;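 also: nuclear over cytoplasmic p65 intensity ratio measured by imaging; 0% = IL-1B stimulated DMSO wells and 100% = unstimulated DMSO wells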
# * = called active by the depositor; . = no result given.
SMILES,IL1B cytotox,MRP1 act,sdo1 growth,MRP reversal,IL1B NFkB pot,NFkB transloc inh
Cc1c(C(=O)OC(C)C)[nH]c2c1C(=O)CC(C)(C)C2,87*,-1,0.14,-13,-96,96*
CCc1nnc(NC(=O)C2COc3ccccc3O2)s1 (stereo not given),13,5.1*,2.1,16,-18,18
O=C(Nc1ccc(-c2nc3ccc(NC(=O)c4cccs4)cc3[nH]2)cc1)c1cccs1,4,-2,0.75,-2,17,-17
CCCCc1nc(NCC2CCCO2)c(C#N)c2c1COC(C)(C)C2 (stereo not given),84*,-3,-1.7,.,-11,12
O=C(CSc1nc2ccccc2n1-c1ccccc1)Nc1ncc(Cl)cc1Cl,.,3,-1.5,.,.,.
CC1CC(C)CN(C(=S)Nc2ccc(SC(F)F)cc2)C1 (stereo not given),.,5.0*,-1.4,.,.,.
CC(=O)NN1C(=O)/C(=C\c2ccccc2)SC1=S,-27,4,0.13,.,14,-14
O=C(CSc1cccc[n+]1[O-])Nc1cc(S(=O)(=O)N2CCOCC2)ccc1N1CCOCC1,.,2,0.81,.,.,.
CC(=O)NN1C(=O)/C(=C\c2ccc(C)cc2)SC1=S,-30,11*,-1.2,.,-2,2
COc1ccc(CNC(NC(=O)c2ccccc2)(C(F)(F)F)C(F)(F)F)cc1,.,-3,-0.02,.,.,.
Nc1nonc1-c1noc(CCCOc2ccc(Cl)cc2Cl)n1,.,-1,-0.13,2,.,.
COc1ccc(OC)c(-c2csc(NC(=O)C3c4ccccc4Oc4ccccc43)n2)c1,.,9.4*,-0.4,.,.,.
Cn1c(=O)c(Nc2ccc(O)cc2)c2c3c(cccc31)C(=O)c1ccccc1-2,.,-2,-1.6,.,.,.
CN(C)C(=O)C1(c2ccccc2)CCN(S(=O)(=O)c2ccccc2)CC1,90*,0,1.2,10,26,-26
CN1C(=O)/C(=C/c2ccccc2OCc2ccccc2F)NC1=S,7,-4,0.04,.,-4,4
Cn1nnc2cc(C(=O)Nc3cccnc3)ccc21,-7,-2,1.6,-3,12,-12
COC(=O)CSc1nc(NC(C)=O)nc(C)c1Br,.,-1,-0.3,6,.,.
CC(C)(C)c1nc2ccccc2[nH]1,-9,-1,-0.34,.,48*,-48
CCOC(=O)CCc1c(C)c2c(C)nn(-c3ccccc3)c2[nH]c1=O,-38,-4,0.43,.,-32,32*
COC(=O)c1ccccc1Sc1c(/C=N/OC(=O)c2ccccc2)c(C(F)(F)F)nn1C,30,-5,-0.26,12,-45,44*
CCOc1ccccc1CNC(=O)c1c([N+](=O)[O-])c(C)nn1C,.,0,0.12,.,.,.
Cn1c(N)c(C(=O)COC(=O)CCCc2c[nH]c3ccccc23)c(=O)n(C)c1=O,-7,-1,0.57,9,-2,2
COc1cccc(-n2nc3c(-n4ncc(C#N)c4N)nnc(C)c3c2C)c1,15,-3,0.99,28,-46,46*
CCC1(C)Cc2c(sc3nnn(Cc4ccccc4Cl)c(=O)c23)CO1 (stereo not given),-3,8.0*,-0.95,.,10,-10
COCCCN(C(=S)Nc1cccc(Cl)c1)C(C)c1ccncc1 (stereo not given),.,-1,-0.36,.,.,.
SMILES,IL1B cytotox,MRP1 act,sdo1 growth,MRP reversal,IL1B NFkB pot,NFkB transloc inh
COc1ccc(-c2cc3nc(C)cc(C)n3n2)c(OC)c1,.,.,.,-11,.,.
CC(C)NC(=O)C(OC(=O)c1ccccc1)C(OC(=O)c1ccccc1)C(=O)O (stereo not given),-40,1,0.65,.,13,-13
N#Cc1nc(COc2ccccc2)oc1N1CCCCCC1,-7,6.3*,-1.3,5,24,-24
C=C(Cl)COc1cc(C)cc2oc(=O)cc(CC)c12,-1,0,-0.58,10,-47,47*
S=C(N/N=C/c1ccc(Cl)cc1)N1CCOCC1,.,5.7*,0.95,.,.,.
Cc1nnc(NC(=O)c2ccccc2Br)s1,-31,6.0*,0.23,-5,3,-3
COc1ccc(-c2noc(CCC(=O)Nc3cccc(C)c3)n2)cc1,-34,0,0.05,8,-8,8
CCC(=O)c1ccc2ncccc2c1,.,0,0.17,.,.,.
O=C(NCc1ccccc1)NC(=O)c1ccccc1,-14,2,2.8,24,-6,6
Cc1noc(/C=C/N(C)C)c1S(=O)(=O)N1CCCC(C(=O)NCc2ccc(F)cc2)C1 (stereo not given),-12,12*,0.98,8,-7,6
O=C(Nc1ccc(Oc2ccccc2)cc1)c1cnc2n(c1=O)CCS2,-18,6.0*,-1.5,5,4,-4
CN(C)Cc1nc2c(c(=O)[nH]1)C1(CCCCC1)Cc1ccccc1-2,6,-3,-0.81,-63,-8,8

# From PubChem BioAssay
